ChEMBL document CHEMBL3988442, “University of Dundee, Small-Polar-MMV Screening Library” (2021)
Hit rate of the full screen: of about 48,000 compounds, about 13,000 (27%) showed an effect of 50% or more. The list shows a part of the results.

tested on: Wolbachia pipientis; assay: Anti-Wolbachia Cell-Based Screen; assay type: functional; parameters: scale not given: in the data most compounds retested in dose-response had high values; conditions: 5 µM

Row | SMILES | Percent Effect [%]
1 | NC(=O)CN1CCC(C(=O)NCC(O)c2cccc(F)c2)CC1 (configuration not stated) | 3.405
2 | COCCN(C)c1nc(-c2ccncc2)nc2c1CCN(C(C)=O)C2 | 5.956
3 | CC(Cn1cncn1)NC(=O)Nc1ccc(F)cc1OCC1CC1 (configuration not stated) | 4.941
4 | O=C(O)C(F)(F)F.O=C1CC2(CCCCN2CC2CC2)CN1c1ccccc1 (configuration not stated) | -2.383
5 | CCC[C@H]1CN(c2nccc(OC)n2)C[C@@H]1NS(=O)(=O)N(C)C | 12.34
6 | CC(C)CC(NCc1cscn1)c1ccccn1 (configuration not stated) | 95.9
7 | Cc1noc(C)c1CN(C)CCc1nc(-c2cccc(Cl)c2)no1 | 0.3419
8 | CCC[C@H]1CN(C(=O)c2cc(-c3cccs3)n(C)n2)C[C@@H]1N | 106.1
9 | CCCNC(=O)Nc1ccn(CCCOC)n1 | -11.06
10 | COc1ccccc1CN1C[C@@H]2CN(Cc3cccnc3)CCO[C@@H]2C1.O=C(O)C(F)(F)F.O=C(O)C(F)(F)F.O=C(O)C(F)(F)F | -7.53
11 | CC(C)Cc1nc(NC(=O)c2cc(-c3cccnc3)n[nH]2)n[nH]1 | 127.5
12 | COCCn1cc2c(n1)C(CNS(C)(=O)=O)OCC2 (configuration not stated) | 95.37
13 | COC(=O)CSCc1noc(-c2ccc(C)cc2)n1 | -9.658
14 | Cn1nccc1CNC(=O)CCn1nc(C(F)(F)F)c(Cl)c1C1CC1 | 93.44
15 | CN(Cc1ncc[nH]1)CC1CCOc2ccccc2C1 (configuration not stated) | 5.15
16 | Cc1nn(C)c(Cl)c1C1CCCN1Cc1cn2ccsc2n1 (configuration not stated) | 41.71
17 | COc1cc(N2CCC(c3nccn3Cc3cccnc3)CC2)ncn1 | 2.829
18 | Cc1cc(=O)c(C(=O)Nc2cccc(CCN3CCCC3)c2)c[nH]1 | -5.108
19 | COc1cccc(CN2CCCCC2c2n[nH]cc2-c2cc(C)no2)c1.Cl (configuration not stated) | 78.4
20 | Cc1ccnc(C2CCN(C(=O)c3cnn(C)c3)C2)n1 (configuration not stated) | 83.36
21 | CN(C)C(=O)c1ccc(C(C(=O)O)N(C)Cc2ccccc2Cl)cc1 (configuration not stated) | 24.87
22 | Cc1ncc(CO)c(CN2CCCC2c2nc3c(C)cccc3[nH]2)c1O (configuration not stated) | 7.788
23 | CSc1cc2c(cc1NC(=O)NCc1ccncc1)OCCO2 | 0.1832
24 | Cn1cc(C(=O)N2CC[C@@H]3[C@@H]2CCN3Cc2cccc(C#N)c2)cn1.O=C(O)C(F)(F)F | -1.669

Row | SMILES | Percent Effect [%]
25 | Cn1ccnc1CC1CCCN(C(=O)Cc2ccccc2)C1 (configuration not stated) | 107.6
26 | Cc1ccc(N2CC[C@H](OCC3CC3)[C@@H]2Cc2cccnc2)nn1.O=C(O)C(F)(F)F | 91.78
27 | Cc1cc(Br)cnc1NCCN1CCC(N(C)C)CC1 | 23.33
28 | O=C(c1ncccn1)N1C[C@@H]2COC[C@]2(c2nnc(C3CC3)o2)C1 | -0.5118
29 | CC(C)(C)OC(=O)Cn1nc(C2CC2)cc(C(F)(F)F)c1=O | 2.885
30 | CC(=O)N1CCCCCC1C1CCN(Cc2nc(C(C)C)no2)CC1.Cl (configuration not stated) | 9.412
31 | O=C(CNc1cc2c(cc1Br)OCCO2)NC1CCS(=O)(=O)C1 (configuration not stated) | -16.13
32 | COC1CN(CCO)S(=O)(=O)c2ccccc21 (configuration not stated) | 103.3
33 | COC(=O)CCCNC(=O)c1cc(COc2cncc(Cl)c2)on1 | 3.929
34 | COc1ccc(Cl)cc1NCC(=O)NCCNc1cnccn1 | 7.849
35 | Cc1noc(CN2CCOC(CN(C)C)C2)n1 (configuration not stated) | 4.204
36 | COC1CCCN(C(=O)NCc2ccc(C(=O)N(C)C(C)C)cc2)C1 (configuration not stated) | -8.588
37 | O=C(c1c[nH]c(=O)c(Cl)c1)N1C[C@@H]2CC[C@H](C1)N(Cc1ccccc1)C2 | -15.02
38 | COc1cc(C)sc1C(=O)NCCC(=O)N(C)c1ccccc1 | -9.675
39 | O=C(O)C(F)(F)F.O=C(O)C(F)(F)F.c1ccc(CN2CCc3ncnc(-c4ccncc4)c3CC2)nc1 | -25.56
40 | CCC[C@@H]1CN(C(=O)c2cc(-c3cccs3)n(C)n2)C[C@H]1NS(C)(=O)=O | 96.45
41 | O=C(c1cscn1)N1CCc2ncnc(-c3ccncc3)c2CC1 | 110.3
42 | CCN(CC)C(=O)c1nnc2ccc(N3CCOCC3)cc2n1 | -10.33
43 | Cn1nc(Cn2cccc2)c2c1CN(Cc1ccoc1)C2.O=C(O)C(F)(F)F | -1.566
44 | COC(=O)CCN(C)C(=O)c1csc(Cc2ccccc2F)n1 | 117.5
45 | CC(C)(C)c1cc(NC(=O)CN2CCC(N3CCNC3=O)CC2)on1 | 95.17
46 | O=C(CCN1CCC(c2cc3ccccc3[nH]2)CC1)N1CCOCC1 | -13.23
47 | COc1ccc(CCN2CCOC(Cn3nc(C)nc3C)C2)cc1 (configuration not stated) | 6.569
48 | Cc1ccc(C(=O)N2CCCCC2CNC(N)=O)s1 (configuration not stated) | -21.76

Row | SMILES | Percent Effect [%]
49 | CCc1noc(CN2CCN(c3nccs3)CC2)n1 | 91.95
50 | Cc1cccc2nc(CN3CCCC(Cn4ccnn4)C3)cc(=O)n12 (configuration not stated) | -2.392
51 | Cc1cc(C(=O)NCC(c2ccsc2)N(C)C)no1 (configuration not stated) | 113.7
52 | CC(=O)NCCNCC1(O)CCCN(CCC2CCCCC2)C1=O (configuration not stated) | -25.88
53 | Cc1cccnc1[C@H](C)NC(=O)c1cccc(CC2CCNCC2)c1 | -20.86
54 | CN(Cc1nc(C(F)(F)F)cs1)C(=O)CCc1cccnc1 | 99.2
55 | CSCC(=O)N1CCCC1c1noc(C2CC2)n1 (configuration not stated) | 7.079
56 | O=C(NCc1nncn1C1CC1)c1ccc(F)c(COCC2CC2)c1 | -29.13
57 | CN(Cc1csc(-c2ccccc2)n1)C(=O)CCNS(C)(=O)=O | -10.81
58 | O=c1[nH]c(C2CCOC2)nc2ccc(Br)cc12 (configuration not stated) | -44.09
59 | CC[C@H](C)Nc1nccc(-c2cnc3sccn3c2=O)n1 | 96.29
60 | COc1cccc(CNC(=O)c2cccnc2SC(C)C)c1 | 92.51
61 | O=C(c1cc(Cl)c2c(c1)OCCCO2)N(CC1CCOC1)C1CC1 (configuration not stated) | -3.487
62 | N#Cc1ccccc1OCCN1CCC(N2CCNC2=O)CC1 | -2.122
63 | CC(NCCCc1cnn(C)c1)c1ccc(Cl)s1 (configuration not stated) | 3.726
64 | Cc1[nH]nc2ncc(C(=O)N3CCN(C(C)(C)C)CC3)cc12 | 13.12
65 | Cc1csc([C@H]2C[C@@H]3CCN(C(=O)c4cnccn4)C[C@H]3O2)n1 | 7.08
66 | Cc1ccnc(OC[C@]23COC[C@H]2CN(C(=O)c2ccnn2C)C3)n1 | 78.09
67 | CC1COCCN1C(=O)COc1ccc(Oc2ccccn2)cc1 (configuration not stated) | 102.9
68 | CCN1CC[C@]2(CN(Cc3nccs3)C[C@H]2c2ccccc2)C1=O.O=C(O)C(F)(F)F | -7.222
69 | Cc1nc(C(=O)N2CCN(C(=O)C3CCC3)[C@@H]3CS(=O)(=O)C[C@@H]32)cs1 | 7.717
70 | Cc1cccc(OC2CCN(C(=O)CNC(=O)N(C)C)CC2)c1 | 0.03491
71 | CCSc1ccccc1C(=O)N1CC2(COC(C)(C)OC2)C1 | 0.7993
72 | Cc1cccc(CN2CC3(CCNCC3)OCC2=O)n1 | -5.931
